PubChem BioAssay AID371 (SRMLSC, 2006)
In all, about 3,300 compounds went through this assay and about 280 (8.5%) were called active.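 Rule for the calls: active = mean growth inhibition over the two runs of 50% or more; inactive = mean growth inhibition under 50%.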 The list comes from a sample in which actives are over-represented; it also holds similar structures and randomly drawn compounds.

Test: A549 NSCLC cell proliferation inhibitors – ATP luminescence, human non-small cell lung line, primary screen (AID 371);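 note: compound exposure lasted 72 h before the ATP read; 0% = untreated cell signal and 100% = no luminescence left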
Details: at 10 µM, stronger effect = higher value

Growth inhibition, active:
CCSc1nnc(NC(=O)C(C)(C(F)(F)F)C(F)(F)F)s1 61.8%, CC(=O)/C(C#N)=C1\NC(=O)C(Cc2ccccc2)S1 (centres undefined) 56%, CCCCCCc1cc2cc(-c3nnc(-c4ccccc4O)o3)c(=O)oc2cc1O 95%, COc1cccc(N2CCN(c3ncnc4c3[nH]c3ccc(F)cc34)CC2C)c1 (centres undefined) 93%, COc1ccc(-c2onc(C)c2-c2ccccc2)c(O)c1 52.1%, Cc1ccc(C(=O)CSC2=C(C#N)C(c3ccco3)C3=C(CCCC3=O)N2)cc1 (centres undefined) 76.4%, CCC(NC(=O)Nc1nnc(C(F)(F)F)s1)(C(F)(F)F)C(F)(F)F 81.7%, CCN(CC)c1ccc(-c2nn3c(-c4cccnc4)nnc3s2)cc1 80.9%, Cc1cccc(-n2ncc3c(NCc4ccco4)ncnc32)c1 63%, COC1=CC(=O)CC(C)C12Oc1c(Cl)c(OC)cc(OC)c1C2=O (centres undefined) 51.2%, Cc1ccc2nc(NCc3ccccc3)[nH]c2c1 66.2%, C[C@@H]1C[C@H](Nc2ccccc2)c2ccccc2N1C(=O)c1cccnc1 53.7%, CCCCOc1ccc(C(=O)OC2CC(C)N(C)CC2C)cc1 (centres undefined) 90%, CCOC(=O)c1ccc(N=Cc2nc(-c3ccccc3)oc2OC(C)=O)cc1 55.3%, CC1CCN(c2[nH]c(=S)c(C#N)c3c2CCCC3)CC1 56%, CC(C)C(=O)N1CCN(c2nc(-c3ccccc3)c3c(c2C#N)CCCC3)CC1 68%, Nc1nc(N)c2nc(-c3ccccc3)c(N)nc2n1 82.4%, C=CCOC(=O)C1=C(C)NC(SCC(=O)N(CC)CC)=C(C#N)C1c1ccccc1 (centres undefined) 51.2%, C=CCNc1nc(NCc2ccccc2)c(C#N)c2c1CN(C)CC2 70.9%, c1ccc2c(c1)CCN(c1ncnc3c1[nH]c1ccccc13)C2 77.4%, CC(C)(C)c1cccc(/C=N/O)c1O 84.1%, CC(C)OC(=O)c1c2nc3ccccc3nc2n2c1[nH]c(=O)c1ccccc12 60.3%

Growth inhibition, inactive:
CCOC(=O)C1=C(C)OC(N)=C(C#N)C1c1cc2ccccc2nc1N1CCCCC1 (centres undefined) 22.5%, CCOc1ccc(NC(=O)c2nn(C)cc2Br)cc1 20.1%, CN1CCN(c2ncnc3c2[nH]c2ccc(F)cc23)CC1 18.6%, Cn1nccc1C(=O)Nc1ccccc1C(=O)O 2.72%, Cn1c(CSc2ncn[nH]2)nc2ccccc21 -2.84%, Cn1c(=O)c2c(nc(NCc3ccco3)n2CCc2ccccc2)n(C)c1=O 34.5%, CCOC(=O)C1CCN(c2nc3ccccc3nc2C(C#N)C(=O)OCCOC)CC1 (centres undefined) 13.4%, C=CCNc1nc(N2CCOCC2)c(C#N)c2c1CN(C)CC2 2.03%, COc1ccc(-c2coc3cc(O)cc(O)c3c2=O)cc1 21.9%, COc1ccc(C2=CC(c3ccc(C)cc3)n3nnnc3N2)cc1 (centres undefined) 27.9%, COc1ccc(CCn2c(=N)c(C#N)cc3c(=O)n4ccccc4nc32)cc1 11.5%, CCCC(=O)Nn1cnc2c(c1=O)C1(CCCC1)Cc1ccccc1-2 5.85%, CN=c1sc2ccccc2n1CC(O)COc1ccccc1 (centres undefined) 25.3%, CC1(C)Cc2c(C#N)c(NCC3CCCO3)nc(-c3ccco3)c2CO1 (centres undefined) 11%, CCOC(=O)c1cc2c(=O)n3cccc(C)c3nc2n(Cc2cccnc2)c1=N 1.61%, COc1ccc(C2C(C#N)=C(SC)NC3=C2C(=O)CC(C)(C)C3)cc1 (centres undefined) 11.2%, CCN(CC)CCNC(=O)c1cc(S(C)(=O)=O)ccc1OC -4.61%, OC(CCN1CCCC1)(c1ccccc1)C1CCCCC1 (centres undefined) 7.22%, c1csc(-c2nn3c(C4CCCCC4)nnc3s2)c1 7.39%, COc1cc(C2CC(C(F)(F)F)n3ncc(C(=O)O)c3N2)cc(OC)c1OC (centres undefined) 2.64%, CCN1CC2=C(OC(N)=C(C#N)C2c2ccccc2)/C(=C\c2ccccc2)C1 (centres undefined) 46.8%, COc1ccccc1-n1c(=O)c2c3c(sc2n2c(SC)nnc12)CCC3 6.85%, CC(C)CC(=O)Nc1ccccc1N1CCCC1 3.4%, Cc1c(O)c(CN2CCCC2)cc2c1oc(=O)c1ccccc12 9.98%, COCCOC(=O)c1c(C)oc2ccc(OC(=O)COc3c(F)c(F)c(F)c(F)c3F)cc12 5.03%, CCOc1ccc(N=C2C(=O)N(CN3CCOCC3)c3ccccc32)cc1 20.3%, CCCOc1cc(CN2CCCCC2)cc(C(C)=O)c1 5.4%, CCCCOc1ccc(CSC(CC(=O)O)C(=O)O)cc1 (centres undefined) -2.76%, COC(=O)c1cc(=O)n2c(-c3ccc(OC)cc3)csc2n1 -0.07%, CC1(C)CC(=O)C=C(N=CC2=C(O)CC(C)(C)CC2=O)C1 1.19%, O=C1C(=O)N(Cc2cccnc2)C(c2ccccn2)/C1=C(/O)c1ccc(F)cc1 (centres undefined) 1.96%, COCCNc1ncnc2c1cnn2-c1ccc(Cl)cc1 26.1%, Cc1ccc2[nH]c3c(N4CCOCC4)ncnc3c2c1 34.7%, COc1ccc(C2N3CC4(C)CN2CC(C)(C3)C4O)cc1OC (centres undefined) 0.13%, COc1ccc(C(=O)CSC2=C(C#N)C3(CCCCC3)C(C#N)=C(N)N2)cc1 49.2%, CCNC(=O)COn1c(SCC(=O)NCC)nc2ccccc2c1=O -0.37%, NC(=O)CSc1nnc2n(-c3ccccc3)c(=O)c3c4c(sc3n12)CCCCC4 46%, C=CCSc1nnc2n(CCc3ccccc3)c(=O)c3c4c(sc3n12)COC(C)(C)C4 12.2%, COc1cccc(-c2nc(N3CC(C)CC(C)C3)c3ccccc3n2)c1O (centres undefined) 30.1%, CC12CCC(=O)N1c1c(sc3nc(N4CCOCC4)c4c(c13)CCCC4)C(=O)N2 (centres undefined) 4.33%, O=C1C(=O)N(CCN2CCOCC2)C(c2ccccn2)/C1=C(/O)c1ccccc1 (centres undefined) 4.51%, Nc1nc(NC(=O)Cc2ccccc2)nn1-c1ccccc1 6.96%, Cc1ccc2c(c1)[C@@H]1CN(C)CC[C@@H]1N2S(=O)(=O)c1ccc(F)cc1 10.7%, OC(CNCCCN1CCCCC1)COc1ccccc1 (centres undefined) 4.57%, Clc1ccc(-c2nn3c(-c4cccc(Cl)c4)nnc3s2)cc1 22.7%, CCOC(=O)c1c(NC(=O)CCN2CCOCC2)sc2c1CC(C)(C)OC2 5.84%, Cn1ncc(N=Cc2c(O)ccc3ccccc23)c1C(=O)N1CCOCC1 3.71%, COC(=O)c1ccc(Cn2c(O)c(N=O)c3ccccc32)o1 8.55%, CCOC(=O)c1[nH]c2ccccc2c1NC(=O)CCN1CCN(C(=O)OCC)CC1 1.45%, N#Cc1nc(COc2ccc(Cl)cc2)oc1N1CCN(Cc2ccccc2)CC1 21.8%, Cn1c(=O)c2c(nc(Oc3ccc4c(c3)OCO4)n2Cc2ccc(F)cc2)n(C)c1=O 17.7%, Cc1ccc(CNC(=O)c2cc3c(=O)n4ccccc4nc3n(CC3CCCO3)c2=N)cc1 (centres undefined) 44.3%, CCN1CCc2c(C#N)c(N3CCOCC3)nc(NCc3ccccc3)c2C1 23.9%, CN(C)CCCOC(=O)c1ccc(Cl)cc1Cl 5.84%, CCC(=O)N(Cc1cccs1)C1CCOC(C)(C)C1 (centres undefined) 3.04%, COC(=O)CNC(=O)c1c(C)cc(=O)oc1C 0.81%, COc1ccc(/C(O)=C2/C(=O)C(=O)N(CCCN(C)C)C2c2ccc(C)o2)cc1Cl (centres undefined) 1.2%, COC(=O)c1ccc(Oc2nc3ccccc3n3c(C)nnc23)cc1 -4%, CCCCNC(=O)N1CCOCCOCCN(C(=O)NCCCC)CCOCC1 2.17%, CCN(CC)c1ccc2cc(-c3nnc(-c4ccncc4)o3)c(=O)oc2c1 11.3%, CCCCc1nc(NCCN2CCOCC2)c(C#N)c2c1COC(C)(C)C2 1.05%, CCCN(CCC)C(=O)CC(c1ccc(F)cc1)c1ccco1 (centres undefined) 38.5%, Cn1c(=O)c2c(nc(NCc3ccco3)n2Cc2ccccc2Cl)n(C)c1=O 2.6%, CC(C)OCCCn1c(=N)c(C(N)=S)cc2c(=O)n3ccccc3nc21 42.5%, Cn1ccnc1SCCC#N -0.21%, Cc1ccc(-n2ncc3c(N4CCN(c5ccccc5)CC4)ncnc32)c(C)c1 32.8%, C=CCn1c(=O)c(C(=O)NCCN(CC)CC)c(O)c2ccccc21 13.9%, Cc1ccc(-c2nn(CCC(=O)NCC3CCCO3)c(=O)c3ccccc23)cc1 (centres undefined) 17.4%, CC1=C(C(=O)Nc2ccccc2)C(c2ccncc2)C(C#N)=C(SCC(=O)NC(C)C)N1 (centres undefined) 6.59%, CCCc1cc(-n2ccnc2C)n2c(nc3ccccc32)c1C#N -0.15%, COc1ccc2nc(SCC(=O)O)nc(C)c2c1 -2.56%, COCc1n[nH]c(=S)n1-c1cccc2ccccc12 4.29%, CSc1nc(C)c2c(c1C#N)CCCC2 11.1%, CCN(CC)c1nc(N2CCOCC2)c(C#N)c2c1CN(C)CC2 11.1%, Nc1c(C(=O)NCc2ccco2)sc2nc(N3CCOCC3)c3c(c12)CCCC3 18.2%, N#Cc1ccc(-c2cccnc2)nc1SCC(=O)Nc1sc2c(c1C#N)CCC2 14.6%, Cc1cccc(OCc2nc(C)cc(=O)[nH]2)c1 1.95%
